High-throughput results (PubChem)
Hits are enriched below; roughly 4.6% of the tested compounds scored in any of these assays.
TRHR ag – qHTS for Small Molecule Agonists and Allosteric Enhancers of Human TRH Receptor: Primary Screen for Agonists. Thyrotropin-releasing hormone receptor (Homo sapiens), P34981. TRHR cells, calcium flux fluo-8, FDSS agonist mode. activation, % at 2 µM. 360,000 compounds, 0.18% hits. AID 493084, 2011; further: 0% is about no effect
Target sequence (P34981 whole entry, looked up): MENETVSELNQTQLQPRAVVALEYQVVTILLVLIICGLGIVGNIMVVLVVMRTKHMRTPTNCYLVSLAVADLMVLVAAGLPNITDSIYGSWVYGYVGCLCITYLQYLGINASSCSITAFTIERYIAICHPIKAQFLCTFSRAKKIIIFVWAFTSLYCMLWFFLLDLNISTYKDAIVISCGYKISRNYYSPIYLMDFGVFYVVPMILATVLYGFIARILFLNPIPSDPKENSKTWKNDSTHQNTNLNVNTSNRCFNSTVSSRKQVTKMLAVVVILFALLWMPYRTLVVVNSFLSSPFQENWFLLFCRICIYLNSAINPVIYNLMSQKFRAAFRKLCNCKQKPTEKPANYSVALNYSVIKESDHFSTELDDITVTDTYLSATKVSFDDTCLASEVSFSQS
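Read-out: compound-evoked intracellular calcium rise in TRHR cells, fluo-8 dye, kinetic FDSS fluorescence at 1 s/cycle following a 10-cycle baseline. Cells cultured overnight before dye loading (30 min–1.5 h, RT).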
D1 PAM – Potentiators of Human D1 Dopamine Receptor: qHTS; HEK293 TREx D1 cells, calcium flux, dopamine EC20 potentiation; potentiation, % at 10 µM; 360,000 compounds, 0.036% hits; in the data active means potentiation above about 30%; further: 0% is about no effect
D1 antag – Antagonist of Human D 1 Dopamine Receptor: qHTS; activity change, negative = inhibition, % at 10 µM; HEK293 TREx D1 cells, calcium flux, dopamine EC80; stronger effect = lower value; D(1A) dopamine receptor (Homo sapiens), P21728; 360,000 compounds, 3.2% hits; in the data active means activity change below about -30%; further: on the % scale 0 is the no-effect control and ±100 the full control effect
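After overnight tetracycline induction at 30 C, force-coupled D1 HEK293 cells took up a no-wash calcium dye at room temperature. Compounds were added and monitored 180 s, and the response to EC80 dopamine was then recorded.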
Epigenetic reg – Quantitative High-Throughput Screen for Regulators of Epigenetic Control; murine LDR cells, GFP reporter derepression, 30 h; Potency, µM (titrated, usually from 53.9 µM), for inactives: at the top dose GFP activation, actives largely listed as activators; 280,000 compounds, 0.2% hits; AID 1865, 2009; active means well fitted activation curve with a large enough effect; further: potency means the concentration at half of the fitted maximal effect; % of control where 0% means no effect; nearly all actives have a fitted effect of over 60% in size
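Reporter derepression read as number of fluorescent GFP-positive objects, 20-120 um in size, counted by laser-scanning cytometer. Mouse LDR line with an epigenetically silenced CMV-GFP locus; compound incubation 30 h, 37 C.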
D1 ag – Allosteric Agonists of the Human D1 Dopamine Receptor: qHTS. D(1A) dopamine receptor (Homo sapiens), P21728. HEK293 T-REx D1 cells, calcium flux, agonist mode. activation, % at 2 µM. 360,000 compounds, 1% hits; further: 0% is about no effect
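Agonism was scored from calcium flux recorded over 180 s (1 read/s) after pintool compound addition, following a 10-cycle baseline. Cells were inducible force-coupled HEK293 TREx D1, plated overnight at 30 C and loaded with no-wash calcium dye.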
TRHR enhancer – qHTS for Small Molecule Agonists and Allosteric Enhancers of Human TRH Receptor: Primary Screen for Enhancers; TRHR cells, fluo-8 calcium fluorescence, EC20 TRH enhancement; enhancement, % at 2 µM; 360,000 compounds, 0.66% hits; AID 493056, 2011; in the data active means enhancement above about 30%; further: 0% is about no effect
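Enhancer read-out: after compound pinning and an initial kinetic agonist-mode read, an EC20 of TRH (10 nM final) was injected and fluo-8 calcium signal (Ex 480/Em 530) followed at 1 s/cycle for 100 cycles in TRHR-expressing cells.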
* = called active by the depositor; / = no result given; ! = not active in a repeat; [ ] = dose if it differs, or a comment. Unless noted, no stated cut-off is given here; in the data, active means activation above about 30%; inactive means the rest.

SMILES | TRHR ag | D1 PAM | D1 antag | Epigenetic reg | D1 ag | TRHR enhancer
Cc1ccc(C(=O)N2CCc3cc(CNC(=O)c4ccnn4C)ccc32)cc1 | 0 | -4 | -26 | -1% | 9 | 4
COc1ccc(CN2C(=O)N(c3ccc(F)cc3)C(=O)C2CC(=O)Nc2cc(OC)cc(OC)c2)cc1 (centres undefined) | 0 | -3 | -15 | 2% | 3 | -2
Cc1[nH]cc(Br)c(=O)c1Oc1ncc(C(F)(F)F)cc1Cl | 0 | -8 | -35* | -4% | 2 | -7
CCNc1nc(NCC)nc(Nn2cnnc2)n1 | 0 | -8 | -38* | 0% | 2 | 6
COCCCNC(=O)/C(C#N)=c1\s/c(=C\c2ccccc2OC(F)F)c(=O)n1CCCOC | 0 | -3 | 5 | -1% | 27 | 7
O=C1N/C(=C/c2ccc(N3CCCC3)cc2)C(=O)N1c1ccccc1 | 3 | -1 | -4 | 16µM* | 20 | 6
CCNc1nc(NC(C)(C)C)nc(Oc2ccc(=O)n(C)n2)n1 | 0 | -1 | 16 | -1% | 15 | 7
COc1ccc(N)c2c1C(=O)c1ccccc1C2=O | -1 | 4 | -2 | -3% | 3 | 5
O=C(Nc1nnc(S(=O)(=O)N2CCCCCC2)s1)c1ccc(Cl)cc1 | 1 | 8 | 4 | 5% | 8 | 37*!
CC#CCC1(C(=O)OC)C(=O)NC[C@H]1c1ccccc1 (some centres undefined) | / | / | / | -1% | / | /
CCC(C)NC(=O)c1ccc(CS(=O)(=O)c2ccc(OC)cc2)o1 (centres undefined) | 0 | 8 | -38* | 0% | -1 | -6
CCc1cccc(C)c1NC(=O)c1cnn(-c2ccc(F)cc2)c1-n1cccc1 | -2 | -1 | 19 | 0% | 5 | 2
COc1cc2nc(=S)n3[nH]c(CCn4nc(C)cc4C)nc3c2cc1OC | 0 | 0 | 14 | 5µM* | 2 | 3
COc1ccccc1NC(=O)Cn1nnc(-c2ccccc2NS(=O)(=O)c2ccccc2)n1 | 0 | 2 | -15 | -1% | 4 | 0
CC(=O)Nc1nonc1-c1nnc(SCc2cccc(Br)c2)n1C | -1 | -1 | -4 | -3% | 5 | -1
Nc1cccnc1Oc1ccc(F)cc1 | 0 | -4 | -1 | 0% | 0 | 3
CC(=O)Nc1ccc(N2C(=O)c3cccc4c(O)ccc(c34)C2=O)cc1 | 199* | 12 | 2 | / | 283* | 35*
CNCCCOc1ccc(C(C)(C)c2ccccc2)cc1 | 7 | 4 | 7 | 1% | 53* | 15
O=C(/C=C/c1ccc(Cl)cc1Cl)Nc1ccc(CN2CCOCC2)cc1 | 1 | -7 | -38* | 1% | 25 | 0
CCSc1nnc(NC(=O)NCC(F)(F)F)s1 | 0 | -4 | -6 | -1% | 1 | 34*
CC(C)(CO)NCc1ccccc1OCC(=O)Nc1ccccc1 | 0 | -4 | -18 | 1% | 6 | -3
COc1ccccc1CN(C)CC(=O)Nc1cccc2ccccc12 | -1 | 9 | 7 | / | -3 | 5
CCC(=O)c1ccc(OC(=O)Cc2ccc(OC)cc2)cc1 | 1 | -9 | -33* | / | 2 | 38*
Nc1nc2c(ncn2[C@@H]2O[C@H](COP(=O)(O)OP(=O)(O)O)[C@@H](O)[C@H]2O)c(=O)[nH]1 | / | / | / | 6% | / | /
CCc1ccc(NC(=O)C2CCN(c3nc(-c4ccc(OC)cc4)no3)CC2)cc1 | 0 | -1 | -2 | 16% | 0 | 18
SMILES | TRHR ag | D1 PAM | D1 antag | Epigenetic reg | D1 ag | TRHR enhancer
Cc1cccc(C(=O)Nc2ccc3c(c2)C(=O)NC3=O)c1 | -1 | -7 | -4 | / | 1 | 8
CC(=O)OC[C@@H]1O[C@@H](O/N=C2/C[C@@H](O)[C@@H](O)[C@@H]3[C@@H]4C(=O)N(c5cccc(Oc6ccccc6)c5)C(=O)[C@H]4CC[C@@H]23)[C@H](OC(C)=O)[C@H](OC(C)=O)[C@@H]1OC(C)=O | / | / | / | 0%[10.1 µM] | / | /
Cc1cc2cc(CCNS(=O)(=O)c3ccc(Br)cc3)c(=O)[nH]c2cc1C | 0 | 0 | 19 | 0% | 0 | 3
CN(C)c1ccc(C(CNS(=O)(=O)c2ccc(Cl)cc2)N2CCCC2)cc1 (centres undefined) | 0 | 0 | 0 | -5% | 4 | 2
CC(Nc1cc(N2CCNCC2)ccc1[N+](=O)[O-])c1ccccc1 (centres undefined) | -1 | -2 | 3 | -1% | 42* | 2
CCN(CC)S(=O)(=O)c1ccc(NC(=S)NC(=O)CC(C)C)cc1 | 0 | -2 | -33* | 1% | 0 | 11
CN(C)S(=O)(=O)c1cccc(C(=O)Nc2ccc(Cl)cn2)c1 | 0 | -5 | -5 | 3% | 4 | 1
Cc1cc(C(=O)NCCc2ccc(S(=O)(=O)NC(=O)NN3CCCCCC3)cc2)no1 | / | / | / | -2% | / | /
CCc1nc2ccc(C(=O)NCCc3ccc(OC)cc3OC)cc2nc1CC | 0 | 0 | 18 | 0% | 5 | -3
O=C(NC1CCN(Cc2ccccc2)CC1)c1ccccc1OCc1ccccc1Cl | 2 | -5 | -38* | / | 5 | -12
CC1CCN(S(=O)(=O)c2nnc(NC(=O)c3cccc(Br)c3)s2)CC1 | 0 | 0 | 10 | 0% | 1 | -1
CC(=O)Nc1ccc(S(=O)(=O)Oc2ccc(C(=S)N3CCCCC3)cc2)cc1 | 0 | -9 | -33* | -1% | 26 | -14
COc1ccc(/C=N/NC(=O)c2cc(-c3ccccc3)nc3ccccc23)c(OC)c1 | 1 | 0 | -10 | / | 3 | -1
COc1ccc(Cl)cc1NC(=S)N1CCN(c2ccccn2)CC1 | 0 | -1 | 3 | -1% | 0 | 32*
Cc1cccc(N2CCN(S(=O)(=O)c3ccc4c(c3)NC(=O)C(C)S4)CC2)c1C (centres undefined) | 0 | 1 | 16 | / | 5 | 0
Cc1ccc(NC(=O)CSc2nc(-c3ccco3)cc(C(F)(F)F)n2)cc1 | 1 | -7 | -35* | 1% | 12 | -3
COc1ccc(-c2cc3onc(-c4c(Cl)cccc4Cl)c3c(=O)n2C)cc1 | 0 | -6 | -33* | / | 7 | 0
FC(F)(F)c1ccc(NC(=S)NCc2ccccc2)cc1 | 0 | -8 | -37* | 0% | 22 | -6
Cc1ccc(-c2nc(N3CCN(S(=O)(=O)c4ccc(F)cc4)CC3)c3ccc(Cl)cc3n2)cc1 | -1 | 1 | -41* | / | 3 | 1
